Assay results reported in PubChem BioAssay AID1159580 (chemical genetic matrix, 2015).
Screen size: about 5,500 compounds; about 2,000 (36%) were called active. About 18% were inconclusive and are not listed. Rule as the data show it: active = normalized growth mostly below about 0.91 (no sharp cut-off); inconclusive = no clear call, values can overlap the other calls; inactive = mostly above about 0.92. Some of the results follow.

Experiment: chemical genetic growth profiling, strain panel (AID 1159580);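 also: tested at 20 µM; growth read once vehicle control cultures reached saturation at 30 °C; 1 = growth at the plate median or of vehicle wells; lower values mean less growth of the strain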
Conditions: growth OD

Measured: normalized growth

CN(C)CC/C=C1\c2ccccc2Sc2ccc(Cl)cc21
active: S. cerevisiae deletion strains, locus YJR066W, strain TOR1, stronger effect = lower value 0.815 | S. cerevisiae deletion strains, locus YKL160W, strain elf1, stronger effect = lower value 0.867 | S. cerevisiae deletion strains, locus YLR027C, strain aat2, stronger effect = lower value 0.881 | S. cerevisiae deletion strains, locus YLR039C, strain RIC1, stronger effect = lower value 1.5 [resistant] | S. cerevisiae deletion strains, locus YLR258W, strain gsy2, stronger effect = lower value 0.894 | S. cerevisiae deletion strains, locus YLR262C, strain YPT6, stronger effect = lower value 1.62 [resistant] | S. cerevisiae deletion strains, locus YLR342W, strain FKS1 (second series), stronger effect = lower value 0.667 | S. cerevisiae deletion strains, locus YLR342W, strain FKS1, stronger effect = lower value 0.724 | S. cerevisiae deletion strains, locus YLR370C, strain arc18, stronger effect = lower value 0.749 | S. cerevisiae deletion strains, locus YLR418C, strain cdc73, stronger effect = lower value 0.661 | S. cerevisiae deletion strains, locus YMR058W, strain fet3, stronger effect = lower value 0.775 | S. cerevisiae deletion strains, locus YMR231W, strain pep5, stronger effect = lower value 0.0779 | S. cerevisiae deletion strains, locus YNL209W, strain ssb2, stronger effect = lower value 0.665 | S. cerevisiae deletion strains, locus YOL006C, strain TOP1, stronger effect = lower value 0.42 | S. cerevisiae deletion strains, locus YOR070C, strain gyp1, stronger effect = lower value 0.804 | S. cerevisiae deletion strains, locus YOR083W, strain WHI5, stronger effect = lower value 0.735 | S. cerevisiae deletion strains, locus YOR106W, strain vam3, stronger effect = lower value 0.393 | S. cerevisiae deletion strains, locus YOR270C, strain vph1, stronger effect = lower value 0.41 | S. cerevisiae deletion strains, locus YOR290C, strain snf2, stronger effect = lower value 0.818 | S. cerevisiae deletion strains, locus YPL051W, strain arl3, stronger effect = lower value 0.76 | S. cerevisiae deletion strains, locus YPL078C, strain atp4, stronger effect = lower value 0.835 | S. cerevisiae deletion strains, locus YPL106C, strain sse1, stronger effect = lower value 0.802 | S. cerevisiae deletion strains, locus YPR163C, strain tif3, stronger effect = lower value 0.827
inactive: S. cerevisiae deletion strains, locus YJR043C, strain POL32, stronger effect = lower value 1.03 | S. cerevisiae deletion strains, locus YJR075W, strain HOC1, stronger effect = lower value 0.884 | S. cerevisiae deletion strains, locus YKL009W, strain mrt4, stronger effect = lower value 0.989 | S. cerevisiae deletion strains, locus YKL068W, stronger effect = lower value 1.01 | S. cerevisiae deletion strains, locus YKL085W, strain MDH1 (second series), stronger effect = lower value 1.03 | S. cerevisiae deletion strains, locus YKL085W, strain MDH1, stronger effect = lower value 1.03 | S. cerevisiae deletion strains, locus YKL190W, strain CNB1, stronger effect = lower value 0.982 | S. cerevisiae deletion strains, locus YKR026C, strain gcn3, stronger effect = lower value 0.992 | S. cerevisiae deletion strains, locus YKR091W, strain srl3, stronger effect = lower value 0.987 | S. cerevisiae deletion strains, locus YLL001W, strain dnm1, stronger effect = lower value 0.904 | S. cerevisiae deletion strains, locus YLL026W, stronger effect = lower value 0.981 | S. cerevisiae deletion strains, locus YLL041C, strain sdh2, stronger effect = lower value 0.993 | S. cerevisiae deletion strains, locus YLR058C, strain SHM2, stronger effect = lower value 0.933 | S. cerevisiae deletion strains, locus YLR102C, strain apc9, stronger effect = lower value 1.02 | S. cerevisiae deletion strains, locus YLR113W, strain HOG1, stronger effect = lower value 0.915 | S. cerevisiae deletion strains, locus YLR221C, strain rsa3, stronger effect = lower value 0.947 | S. cerevisiae deletion strains, locus YLR262C, strain YPT6 (second series), stronger effect = lower value 1.1 | S. cerevisiae deletion strains, locus YLR268W, strain sec22, stronger effect = lower value 1.01 | S. cerevisiae deletion strains, locus YLR320W, strain mms22, stronger effect = lower value 0.951 | S. cerevisiae deletion strains, locus YLR330W, strain CHS5, stronger effect = lower value 0.999 | S. cerevisiae deletion strains, locus YLR357W, strain rsc2, stronger effect = lower value 0.935 | S. cerevisiae deletion strains, locus YLR371W, strain rom2, stronger effect = lower value 1.01 | S. cerevisiae deletion strains, locus YLR384C, strain iki3, stronger effect = lower value 0.987 | S. cerevisiae deletion strains, locus YML016C, strain PPZ1, stronger effect = lower value 0.994 | S. cerevisiae deletion strains, locus YML032C, strain rad52, stronger effect = lower value 0.947 | S. cerevisiae deletion strains, locus YML120C, strain ndi1, stronger effect = lower value 0.998 | S. cerevisiae deletion strains, locus YML124C, strain tub3, stronger effect = lower value 1.02 | S. cerevisiae deletion strains, locus YMR078C, strain ctf18, stronger effect = lower value 1.02 | S. cerevisiae deletion strains, locus YMR125W, strain sto1, stronger effect = lower value 0.923 | S. cerevisiae deletion strains, locus YMR129W, stronger effect = lower value 1 | S. cerevisiae deletion strains, locus YMR205C, strain PFK2, stronger effect = lower value 0.921 | S. cerevisiae deletion strains, locus YMR223W, strain ubp8, stronger effect = lower value 0.935 | S. cerevisiae deletion strains, locus YMR307W, strain GAS1, stronger effect = lower value 0.903 | S. cerevisiae deletion strains, locus YNL067W, strain RPL9B, stronger effect = lower value 0.929 | S. cerevisiae deletion strains, locus YNL071W, strain lat1, stronger effect = lower value 0.934 | S. cerevisiae deletion strains, locus YNL183C, strain NPR1, stronger effect = lower value 0.872 | S. cerevisiae deletion strains, locus YNL233W, strain BNI4, stronger effect = lower value 0.891 | S. cerevisiae deletion strains, locus YNL248C, strain rpa49, stronger effect = lower value 0.917 | S. cerevisiae deletion strains, locus YNL250W, strain rad50, stronger effect = lower value 1.03 | S. cerevisiae deletion strains, locus YNL271C, strain bni1, stronger effect = lower value 1.01 | S. cerevisiae deletion strains, locus YNL298W, strain CLA4, stronger effect = lower value 1 | S. cerevisiae deletion strains, locus YNL307C, strain MCK1, stronger effect = lower value 0.999 | S. cerevisiae deletion strains, locus YNL322C, strain KRE1 (second series), stronger effect = lower value 1.03 | S. cerevisiae deletion strains, locus YNR049C, strain mso1, stronger effect = lower value 0.996 | S. cerevisiae deletion strains, locus YNR052C, strain pop2, stronger effect = lower value 0.964 | S. cerevisiae deletion strains, locus YOL012C, strain htz1 1.87 | S. cerevisiae deletion strains, locus YOL147C, strain pex11, stronger effect = lower value 1.02 | S. cerevisiae deletion strains, locus YOR001W, strain rrp6, stronger effect = lower value 0.935 | S. cerevisiae deletion strains, locus YOR061W, strain CKA2, stronger effect = lower value 0.941 | S. cerevisiae deletion strains, locus YOR069W, strain VPS5, stronger effect = lower value 1 | S. cerevisiae deletion strains, locus YOR080W, strain dia2, stronger effect = lower value 0.975 | S. cerevisiae deletion strains, locus YOR136W, strain idh2, stronger effect = lower value 1.02 | S. cerevisiae deletion strains, locus YOR144C, strain elg1, stronger effect = lower value 1.01 | S. cerevisiae deletion strains, locus YOR184W, strain ser1, stronger effect = lower value 1.06 | S. cerevisiae deletion strains, locus YOR231W, strain MKK1, stronger effect = lower value 0.869 | S. cerevisiae deletion strains, locus YOR265W, strain rbl2, stronger effect = lower value 0.974 | S. cerevisiae deletion strains, locus YOR316C, strain cot1, stronger effect = lower value 1.02 | S. cerevisiae deletion strains, locus YPL240C, strain hsp82, stronger effect = lower value 0.981 | S. cerevisiae deletion strains, locus YPL241C, strain CIN2, stronger effect = lower value 1.01 | S. cerevisiae deletion strains, locus YPL256C, strain CLN2, stronger effect = lower value 0.95 | S. cerevisiae deletion strains, locus YPR119W, strain clb2, stronger effect = lower value 1.03 | S. cerevisiae deletion strains, locus YPR141C, strain kar3, stronger effect = lower value 1.02 | S. cerevisiae deletion strains, locus YPR167C, strain met16, stronger effect = lower value 1.01 | S. cerevisiae deletion strains, strain wtn01, stronger effect = lower value 0.937 | S. cerevisiae strains, strain wild type, stronger effect = lower value 0.956
